Measurements reported in PubChem BioAssay AID588398 (Broad Institute, 2011).
In all, about 1,200 compounds went through this assay and about 110 (9.2%) were called active. Roughly 8% stayed inconclusive and do not appear here. A selection follows. Measured potencies and affinities stand elsewhere. Values without a mark were called inactive.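 How the source made its calls: active means pathway reporter half-maximal dose under half the control reporter's, or control reporter unaffected while pathway reporter is inhibited; inconclusive means either signal flat at 30 to 70% inhibition or poorly fitted; inactive means the rest.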

Test: LMP1 TES1 pathway selectivity over dsRED control – imaging, HEK293T, dual-color eGFP/dsRED, cherry-picks, selectivity assay for LMP1 NF-kB inhibitor project, dose response (AID 588398);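 further: 0% = median of neutral control wells and -100% = median of MG132 positive control wells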
Conditions: 48 h; HEK293T Tet-On dsRED counter-screen channel, at 19.5 µM (top of the series); activity change, negative = inhibition: at the top concentration

Row | SMILES | activity change, negative = inhibition [%]
1 | Cc1[nH]n(-c2ccc(Br)cc2)c(=O)c1/C=N/NC(=O)c1ccccc1 | -87.3
2 | Cc1cc(C(=O)CSc2nnc(-c3cccs3)o2)c(C)n1-c1ccccc1 | -4.58
3 | CC1=C(C(=O)OCc2ccc3c(c2)OCO3)C(c2ccc(Cl)cc2)NC(=O)N1 (stereo not drawn) | -87.8
4 | CC(=O)Oc1ccc(C(=O)Nc2cccnc2)cc1 | -6.76
5 | O=C(O)c1cccc(Nc2ccnc(Nc3cccc(C(=O)O)c3)n2)c1 | -17.6
6 | O=C(CN1C(=O)c2ccccc2S1(=O)=O)Nc1ncc(Cl)cc1Cl | -4.81
7 | Oc1[nH]c2ccccc2c1N=Nc1c(F)c(F)c(Cl)c(F)c1F | -13
8 | CN(C)c1ccc(-c2nc3ccccc3n2C)cc1 | 12.4
9 | COc1ccc(C(=O)N=c2nc3ccccn3s2)cc1 | -14.4
10 | COc1ccc(C(Nc2ccccn2)c2oc(CO)cc(=O)c2O)cc1 (stereo not drawn) | -3.88
11 | C[C@@H]1CN([C@@H](C)CO)C(=O)c2cc(NC(=O)Nc3ccccc3)ccc2O[C@H]1CN(C)C(=O)Nc1cccc2ccccc12 | 27.7
12 | CCCCC(=O)NC(c1ccc(OC)c(OC)c1)c1ccc2cccnc2c1O (stereo not drawn) | -81.1
13 | CCCC(=O)NC(c1ccc(C)cc1)c1ccc2cccnc2c1O (stereo not drawn) | -68.9
14 | CCC(=O)NC(c1ccc(C)cc1)c1ccc2cccnc2c1O (stereo not drawn) | -80.4
15 | CCCC(=O)NC(c1ccc(C(C)C)cc1)c1ccc2cccnc2c1O (stereo not drawn) | -83.8
16 | COc1cccc(C2=CC(=O)C[C@H](c3ccc4c(c3)OCO4)C2)c1 | -1.55
17 | C[C@@H]1CN([C@@H](C)CO)S(=O)(=O)c2ccc(/C=C/c3ccccc3)cc2O[C@@H]1CN(C)Cc1ccc(C(=O)O)cc1 | 89.4
18 | CCCCCN=Cc1c(C)[nH]n(-c2nc3ccccc3s2)c1=O | -4.71
19 | O=C(OCc1nc2ccccc2s1)[C@@H]1CCCN1S(=O)(=O)c1ccccc1F | 17.3
20 | CCOc1ccc(N(C(C)C(=O)N2CCCCCC2)S(C)(=O)=O)cc1 (stereo not drawn) | -3.25
21 | CCSc1nnc(NC(=O)CSc2nnc(-c3c[nH]c4ccccc34)n2CC)s1 | 40.4

Row | SMILES | activity change, negative = inhibition [%]
22 | O=C(/C=C1\NC2(CCCC2)Cc2ccccc21)C(=O)N/N=C/c1ccccc1O | -21.8
23 | CCSc1nc2ccc(OC)cc2cc1C#N | 5.68
24 | COC(=O)c1[nH]c2ccc(C)cc2c1NC(=O)NC1CCCCC1 | 13.7
25 | O=C(C1CCCCC1)N1CCN(c2ncccn2)CC1 | -7.76
26 | O=C1c2ccccc2C(=O)c2cc(N3CCCCC3)ccc21 | 5.87
27 | N/C(=N\OC(=O)c1ccccc1)c1ccccn1 | 6.51
28 | O=C(Nc1ccc(Cl)cc1)Nc1nnc(CSCc2ccc(Cl)cc2)s1 | -9.55
29 | Nc1ccn(C2CCCO2)c(=O)n1 (stereo not drawn) | 0.032
30 | COc1ccc(C(=O)Nc2nnc(SCC(=O)NC3CC3)s2)cc1 | 5.05
31 | CCOc1ccc(C(=O)Nc2nnc(SCC(=O)NCC3CCCO3)s2)cc1 (stereo not drawn) | 27.3
32 | CSc1nc(C)cc(C)c1C#N | 8.86
33 | COC(=O)[C@@]1(C)[C@H]2C(=O)N(Cc3ccccc3)C(=O)[C@H]2[C@H]2CN=C(SCc3ccc(Cl)cc3)N21 | -98.7
34 | Cc1cccc(NC(=O)c2cnc3ccccn3c2=O)c1 | -11.4
35 | COCCNC(=O)C1CCC(CNS(=O)(=O)c2ccccc2)CC1 (stereo not drawn) | -3
36 | NC(=S)NN=Cc1nccc2c(C(F)(F)F)cccc12 | -100
37 | NC(=S)NN=Cc1nccc2c(C(F)(F)C(F)(F)C(F)(F)F)cccc12 | -99.4
38 | O=C(Nc1ccccc1)c1cn2ccccc2n1 | -9.66
39 | COC(=O)CSc1ncnc2c1sc1nc3c(cc12)COC(C)(C)C3 | -2.11
40 | C[C@H](NC(=O)N1CCn2c1nc1ccccc12)C(=O)NCC1CCCO1 (stereo partly drawn) | 8.93
41 | CCN(C(=O)c1cc(OC)c(OC)c(OC)c1)C1CCCCC1 | 7.62
42 | CCOC(=O)c1c(CSc2nc(C)cc(C)c2C#N)n(C)c2cc(Br)c(OC(C)=O)cc12 | 3.15

Row | SMILES | activity change, negative = inhibition [%]
43 | CC(=NNC(=S)N1CCCCCC1)c1cccc2cccnc12 | -12
44 | CCCc1c(C(=O)N/N=C(\C)c2ccccn2)nnn1-c1nonc1N | 22.8
45 | CC(=NNC(=S)N1CCCCC1)c1cccc(C)n1 | -27.2
46 | COC(=O)c1ccc(COc2ccccc2/C=C/C(=O)c2ccc(OCC(=O)O)cc2)cc1 | -8.56
47 | COC(=O)c1ccccc1NC(=O)CC(=O)Nc1ccccc1C(=O)OC | 1.92
48 | COc1cccc(C(=O)N2CCN(c3nc4cc(C)cc(C)c4cc3C#N)CC2)c1 | -18
49 | Cc1cc(=O)[nH]c(NN=Cc2cc(Br)ccc2O)n1 | -97.9
50 | COc1ccc(N2C(=O)C(=O)/C(=C(/O)c3ccc(C)cc3)C2c2cccnc2)cc1 (stereo not drawn) | 22.8
51 | CCCC(=O)C1=C(O)C(C(=O)OC)C(C)(C)CC1=Nc1ccncc1 (stereo not drawn) | 19.7
52 | Cc1csc(N=Nc2ccc(N(C)C)cc2)[n+]1[O-] | -34.3
53 | Cc1ccc2c(c1)N(CC(=O)N1CCCC1)C(=O)c1cccnc1O2 | 38.8
54 | COc1ccccc1N1CCN(C(=O)CCC(=O)N2CCN(c3ccc(F)cc3)CC2)CC1 | 3.73
55 | O=C(CSc1nnc(NC(=O)c2ccc3c(c2)OCO3)s1)NCc1ccco1 | 9.96
56 | C/C(=N/NC(=O)c1cc(C2CC2)[nH]n1)c1cccs1 | 20.3
57 | Cn1c(/C=C/c2ccccc2)nc2ccccc21 | 1.47
58 | COc1cccc(/C=N/NC(=O)c2[nH]nc3c2CCc2ccccc2-3)c1O | -95.5
59 | Cc1ccc2[nH]c(C(=O)N/N=C/c3ccccc3O)c(C)c2c1 | 4.04
60 | Cn1c(=O)c2c(ncn2CC(=O)Nc2cc(S(=O)(=O)N3CCCCC3)ccc2O)n(C)c1=O | -5.88
61 | COc1ccc(CCNC(=O)CSc2ccsc2[N+](=O)[O-])cc1OC | -6.35
62 | COC(=O)C(NS(=O)(=O)c1ccc(N2CCCC2=O)cc1)c1ccccc1 (stereo not drawn) | -12.8
63 | CC(C)(C)c1nc2c(s1)CCc1onc(-c3ccc(Br)cc3)c1-2 | 14.6

Row | SMILES | activity change, negative = inhibition [%]
64 | CN(C)c1ccc(C=Cc2ccnc3c(O)cccc23)cc1 | 11.2
65 | COc1ccc(S(=O)(=O)N2CCN(CC(=O)Nc3ccc(C)c(F)c3)CC2)cc1 | -19.7
66 | Cc1cnc(NC(=O)c2ccccn2)s1 | 9
67 | CC(=NNC(=S)Nc1ccccc1Cl)c1ccccn1 | -97.9
68 | C/C(=N/NC(=O)c1ccc(C(C)(C)C)cc1)c1ccccn1 | -87.1
69 | CC(=NNC(=S)Nc1ccccc1)c1ccccn1 | -98.8
70 | CCOc1cc(C(=O)OC(C)C(=O)Nc2ncc(Cl)cc2Cl)ccc1OCC(=O)N1CCOCC1 (stereo not drawn) | 12.4
71 | CCCCCC(=O)N1C[C@@H](O)[C@H](n2cc(C3CC3)nn2)C[C@@H]1c1ccc(C)cc1 | 7.65
72 | O=C(Nc1cnc2ccccn2c1=O)c1ccc(Cl)cc1Cl | -8.94
73 | O=C(O)/C=C/c1ccc2ccccc2n1 | -37.2
74 | Cc1cc(C)nc(N/C(=N\S(=O)(=O)Cc2ccccc2)Nc2ccccc2Br)n1 | -58.7
75 | O=C1OCC2=C1C(c1ccc3c(c1)OCO3)c1cc3c(cc1O2)OCO3 (stereo not drawn) | 109
76 | Cc1cccc(C)c1Nc1nc2ccccc2o1 | 18.3
77 | Cc1nc(Nc2nc3ccccc3o2)nc2c1CCC2 | -4.15
78 | O=[N+]([O-])c1ccc2ncnc(N3CCN(Cc4ccc5c(c4)OCO5)CC3)c2c1 | -93.3
79 | CC(=C/c1ccccc1)/C=N/n1c(-c2ccncc2)n[nH]c1=S | -87.9
80 | CCOC(=O)c1ccc(NC(=O)CSc2nc(N3CCOCC3)nc(N3CCOCC3)n2)cc1 | -0.658
81 | Cc1ccc(S(=O)(=O)N2c3ccccc3-c3c(ssc3=S)C2(C)C)cc1 | 0.776
82 | Cc1cccc(-n2ncc3c(N4CCOCC4)ncnc32)c1 | 8.93
83 | O=C(Cc1cccc2ccccc12)Nc1ccc(-c2cc3ccccc3oc2=O)cc1 | 5.22
